In the library only some 2.6% were active in any assay of this set; here they are far more common.
Cruzain inh Det: blocks cruzain activity in presence of Triton detergent. P25779. purified cruzain, Z-FR-AMC fluorescence, 0.01% Triton. Potency, µM, inactives show max response, negative = inhibition, hits mostly inhibitors. actives 0.43% (n = 200,000). AID 1478;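 further: plate controls were neutral wells for no effect and buffer without enzyme for full effect; nearly all actives have a fitted effect of over 40% in size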
Target sequence (P25779 123-467 limits assumed): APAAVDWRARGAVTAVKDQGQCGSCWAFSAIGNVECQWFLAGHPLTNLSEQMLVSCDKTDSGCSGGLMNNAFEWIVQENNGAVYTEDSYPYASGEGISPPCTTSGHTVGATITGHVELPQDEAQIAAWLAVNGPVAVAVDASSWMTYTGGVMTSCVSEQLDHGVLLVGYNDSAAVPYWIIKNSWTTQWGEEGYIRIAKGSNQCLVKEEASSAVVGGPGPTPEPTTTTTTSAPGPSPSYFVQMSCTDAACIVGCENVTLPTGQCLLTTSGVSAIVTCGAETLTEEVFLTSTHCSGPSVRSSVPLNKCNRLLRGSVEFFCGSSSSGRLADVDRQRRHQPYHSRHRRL
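Z-FR-AMC hydrolysis (2 uM substrate) by cruzain (1.5 nM) monitored kinetically at ex 360/em 450 nm after 15 min room-temperature compound exposure; 0.01% Triton X-100, pH 5.5, 5 mM DTT.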
Cruzain inh noDet: inhibitors of Trypanosoma cruzi cruzain without detergent; Potency, µM, without a hit: max response, negative = inhibition, usual class: inhibitors; purified cruzain, Z-FR-AMC fluorescence, no detergent; actives 2.3% (n = 200,000);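 further: plate controls were enzyme without inhibitor for no effect and buffer without enzyme for full effect; nearly all actives have a fitted effect of over 40% in size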
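Purified cruzain at 1.5 nM, pre-incubated 15 min with compound at room temperature in 100 mM sodium acetate pH 5.5, 5 mM DTT, 0.00005% Triton X-100. Reaction started with 2 uM Z-FR-AMC; AMC fluorescence increase over 60 s gives rate.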
* = called active by the depositor; ? = inconclusive. The call rests on the fitted dose curve; in most records, active means well fitted curve in the direction sought with a large enough effect; inconclusive means small, poorly fitted or top-dose-only effect, or another doubt; inactive means no such curve, though single readings can be large; an effect the other way counts as inactive or inconclusive. Potency means the concentration at half of the fitted maximal effect.

SMILES	Cruzain inh Det	Cruzain inh noDet
COc1ccc(Cl)cc1NC(=O)c1ccc2c(c1)CCN2S(C)(=O)=O	-7.3%	?
CC1=C(c2ccc(C)c(C)c2)S(=O)(=O)N(Cc2ccc(C(=O)NC(C)c3ccccc3)cc2)C1=O (configuration not stated)	-4.1%	4.2%
O=c1c(-c2ccc(F)cc2)nc2cnc(N3CCNCC3)nc2n1C1CC1	-21.2%	-1.3%
O=C(CSc1nc2c([nH]c3ccccc32)c(=O)n1-c1ccccc1)N1CCCCC1	-0.4%	-6.8%
COC(=O)c1sc(NC(=O)c2cc(-c3ccccc3)nc3ccccc23)c(C#N)c1C	-5.7%	-19.6%
CCc1ccc(NS(=O)(=O)c2ccc3[nH]cc(C(=O)NCCCOC(C)C)c(=O)c3c2)cc1	-3.5%	20µM*
CCOC(=O)c1c(N2C(=O)C3C4C=CC(O4)C3C2=O)sc2c1CCCC2 (configuration not stated)	5.6%	19.3%
COc1ccc(C2=Nc3cccc4cccc(c34)N2)cc1	-3.5%	3.16µM*
CN1CCN(C2=C(Cl)C(=O)N(c3ccc(Cl)cc3)C2=O)CC1	?	25.1µM*
CCCCN1C(=O)/C(=C/C=C2\N(C)c3ccccc3C2(C)C)SC1=S	-2.1%	31.6µM*
Cc1nc(Oc2ccccc2C)c2oc3ccccc3c2n1	-2.8%	?
Cc1ccc(C2Nc3cccc4cccc(c34)N2)s1	-8.4%	20µM*
COc1cccc(-n2c(SCC(=O)Nc3cc(C)ccc3C)nc3c(oc4ccccc43)c2=O)c1	-1.0%	-8.6%
CCOc1ccc(Nc2oc(-c3ccc(COc4ccc(C)cc4)o3)nc2C#N)cc1	-4.3%	3.16µM*
CCCCC(=O)Nc1nc(C)c(-c2csc(Nc3cc(Cl)ccc3OC)n2)s1	0.5%	10µM*
Clc1ccc(C2=C3CCCCn4c(-c5ccccc5)c[n+](c43)C2)cc1	-12.6%	?
Cc1ccc(OC(C)C(=O)N2CCN(CCc3ccccn3)CC2)cc1C (configuration not stated)	2.2%	11.5%
CCCOc1ccc(Oc2nc(NC)nc(N3CCOCC3)n2)nn1	4.6%	7.1%
Cc1cc(C)cc(N2C(=O)CS(=O)(=O)C23C(=O)N(Cc2ccccc2)c2ccccc23)c1 (configuration not stated)	-4.7%	6.31µM*
CCCCC(C=O)NC(=O)C(CC(C)C)NC(=O)OCc1ccccc1 (configuration not stated)	0.002µM*	0.0025µM*
O=C(CSc1nnc2c3ccccc3c3ccccc3c2n1)Nc1ccccc1	-4.0%	3.98µM*
COc1ccc2nc(N/C(N)=N/C(=S)Nc3ccc(C)c(C)c3)nc(C)c2c1	-11.9%	12.6µM*
Cc1cccc(N2CCN(C(=O)c3oc(=O)c4ccccc4c3-c3ccccc3)CC2C)c1 (configuration not stated)	-6.1%	-5.7%
Cn1cnc(S(=O)(=O)N2CCC(C(=O)NCc3ccccc3)CC2)c1	1.2%	-13.6%
Cc1cc(Cl)ccc1NC(=O)CS(=O)(=O)c1cccc2nsnc12	-2.6%	-9.0%
SMILES	Cruzain inh Det	Cruzain inh noDet
Cc1cccc(N=C2NC(=O)/C(=C/c3cccs3)S2)c1	-6.1%	?
CCc1nc2ccccc2n1CCCCOc1ccc(C)cc1	-10.7%	6.2%
COc1ccc2c(c1)CCc1c(C(=O)Nc3c(C)nn(Cc4ccc(Cl)cc4)c3C)noc1-2	-5.4%	2.0%
CCOc1ccccc1NC(=O)n1ncc2cc(Cl)ccc21	-2.0%	0.0%
COc1ccc(NC(=O)c2cc3nc(-c4ccc(Cl)c(Cl)c4)cc(C(F)(F)F)n3n2)c(OC)c1	0.0%	1.1%
O=C(NN1C(=O)c2cc(Br)ccc2NC1c1ccccc1Cl)c1ccncc1 (configuration not stated)	1.4%	-7.7%
Cc1ccc(-n2c(SCC(=O)N/N=C/c3c(C)nn(-c4ccccc4)c3C)nc3ccccc3c2=O)cc1	-2.8%	-5.7%
O=C(NC(Cc1ccccc1)c1nc2ccccc2[nH]1)c1ccc(Cl)c([N+](=O)[O-])c1 (configuration not stated)	-17.0%	-2.1%
CCN(CC)S(=O)(=O)c1ccc(N=Nc2c(C)[nH]n(C(N)=S)c2=O)cc1	-24.6%	-18.8%
COC(=O)c1ccc(NC(=O)CNC(=O)C2CCCCC2)cc1	4.8%	0.6%
O=C(CSc1ccccc1)NCc1ccc2c(c1)CCN2C(=O)c1ccc(Cl)cc1	3.0%	-3.0%
O=C(CSc1nc2c(sc3ccccc32)c(=O)n1CCc1ccccc1)NCc1ccco1	-0.3%	5.01µM*
O=C1/C(=C\c2ccco2)SC(=S)N1Cc1ccccc1	-29.1%	-16.5%
Cc1ccc(OCC(=O)Nc2ccc(S(=O)(=O)Nc3ncccn3)cc2)c(C(C)(C)C)c1	-0.4%	?
CCc1nnc(NS(=O)(=O)c2ccc(NC(=S)NC(=O)/C=C/c3ccc(OC)cc3)cc2)s1	22.4µM*	-16.8%
COc1cccc(CNC(=O)CSc2nc(=O)[nH]c3c2CCCC3)c1	0.4%	-12.8%
CCOc1ccccc1N1CSC2=C(C#N)C(c3c(OC)ccc4ccccc34)CC(=O)N2C1 (configuration not stated)	-8.1%	15.8µM*
CSc1nc(NCCOCCO)c2sc3nc(-c4ccco4)c4c(c3c2n1)CCC4	7.94µM*	25.2%
COc1ccc(C(=O)NNC(=O)c2cc3cc([N+](=O)[O-])ccc3oc2=O)cc1OC	-1.1%	1.1%
COc1ccc(C)cc1NC(=O)C(OC(=O)CNC(=O)c1cc(C)cc(C)c1)c1ccccc1 (configuration not stated)	8.91µM*	20µM*
COc1ccc(Nc2oc(-c3ccc(COc4ccc(OC)cc4)o3)nc2C#N)cc1	-3.1%	-28.5%
C=CCn1c(O)c(N=NC(=S)Nc2ccc(OC)c(Cl)c2)c2ccccc21	-3.0%	10µM*
Cc1ccc(N2C(=O)C(Cl)=C(N3CCOCC3)C2=O)cc1Cl	7.08µM*	7.94µM*
CCc1ccc2[nH]cc(S(=O)(=O)c3ccc(C(C)C)cc3)c(=O)c2c1	-2.2%	3.1%
Cc1noc(C)c1-c1cc(Nc2ccccc2)ncn1	1.2%	1.6%
SMILES	Cruzain inh Det	Cruzain inh noDet
O=C(Cn1c(=O)n(Cc2ccco2)c(=O)c2c3c(sc21)CCCCC3)c1ccccc1	-7.9%	25.1µM*
COC(=O)c1ccccc1NC(=O)c1cc2sccc2n1C	-4.5%	-18.6%
CCOC(=O)c1oc2ccccc2c1NC(=O)C1CCCCC1	7.0%	-23.7%
CCN(C(=O)Cn1c(=O)n(Cc2ccc3c(c2)OCO3)c(=O)c2ccc(C(=O)NC3CCCCC3)cc21)c1cccc(C)c1	-3.1%	31.6µM*
CS(=O)(=O)Oc1ccccc1/C=C1/N=C(c2ccc(F)cc2)OC1=O	14.1µM*	15.8µM*
CCn1cnc2c(Nc3cccc(Cl)c3)nc(N[C@@H]3CCCC[C@@H]3N)nc21	-4.1%	8.6%
COc1ccc(OC)c(NC(=O)CSc2nc3ccccc3cc2Cc2ccccc2)c1	2.1%	20µM*
COc1ccc(CNC(=O)Cn2c(=O)nc(-c3ccccc3)c3ccccc32)cc1OC	-0.5%	-3.8%
O=C(Nc1nc(-c2ccc(Cl)s2)cs1)c1cccs1	-8.3%	?
O=C(CCS(=O)(=O)c1ccccc1)Nc1ccc(-c2nc3ccccc3s2)c(O)c1	-0.2%	10µM*
COC(=O)c1sc(NC(=O)COc2cccc3ccccc23)nc1C	5.2%	?
Cc1occc1C(=O)N/N=C/C1=C(N2CCOCC2)C(=C\c2ccc(Cl)cc2Cl)/CC1	-5.0%	25.1µM*
CCOC(=O)C1CCN(C(=O)CN2c3ccc(CC)cc3-c3ccccc3S2(=O)=O)CC1	-0.6%	?
CCn1cc(C(=O)NCc2ccccc2Cl)c(=O)c2cc(S(=O)(=O)N3CCCCC3)ccc21	-0.8%	-5.4%
Cc1ccccc1NC(=O)c1cc(C(=O)c2cc(Cl)ccc2O)cn(-c2ccccc2C)c1=O	-3.7%	7.94µM*
